These results are taken from ChEMBL document CHEMBL1961873, “Compounds: GSK PKIS; Assays: Nanosyn kinase panel” (2012).

Experiment [1] has as its target T1, 3-phosphoinositide-dependent protein kinase 1 (Homo sapiens) (UniProt O15530).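 Also: values are mean inhibition of PDK1.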
T1 sequence (whole entry): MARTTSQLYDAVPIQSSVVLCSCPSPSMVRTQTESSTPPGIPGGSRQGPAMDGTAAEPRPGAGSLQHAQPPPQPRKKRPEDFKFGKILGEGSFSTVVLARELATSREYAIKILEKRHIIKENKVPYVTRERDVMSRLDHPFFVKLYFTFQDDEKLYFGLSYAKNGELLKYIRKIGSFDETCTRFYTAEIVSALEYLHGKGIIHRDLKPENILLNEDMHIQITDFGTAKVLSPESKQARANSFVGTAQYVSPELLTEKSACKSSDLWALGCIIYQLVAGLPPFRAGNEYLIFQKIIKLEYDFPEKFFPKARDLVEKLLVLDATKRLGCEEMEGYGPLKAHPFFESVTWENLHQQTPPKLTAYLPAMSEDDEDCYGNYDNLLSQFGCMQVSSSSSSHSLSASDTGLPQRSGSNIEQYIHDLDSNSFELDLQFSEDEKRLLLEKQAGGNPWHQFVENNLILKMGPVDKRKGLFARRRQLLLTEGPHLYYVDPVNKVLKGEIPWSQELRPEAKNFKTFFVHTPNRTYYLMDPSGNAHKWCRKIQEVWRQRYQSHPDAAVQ
To be noted: at 0.1 µM.

The target of experiment [2] is cAMP-dependent protein kinase catalytic subunit alpha (Homo sapiens) (UniProt P17612). To be noted: at 0.1 µM.
Experiment [3] shares this target. To be noted: at 1 µM.
For experiment [4], the target named is Protein kinase C alpha type (Homo sapiens) (UniProt P17252). To be noted: at 0.1 µM.
Experiment [5] has the same target. The following applies: at 1 µM.
In experiment [6] the target is Protein kinase C beta type (Homo sapiens) (UniProt P05771). To be noted: at 0.1 µM.
The target is the same in experiment [7]. The following applies: at 1 µM.
For experiment [8], the target named is Protein kinase C eta type (Homo sapiens) (UniProt P24723). The following applies: at 0.1 µM.
For experiment [9] the target is unchanged. To be noted: at 1 µM.
Experiment [10] deals with Protein kinase C gamma type (Homo sapiens) (UniProt P05129). The following applies: at 0.1 µM.
Experiment [11] has the same target. The following applies: at 1 µM.
Experiment [12] deals with T2, Protein kinase C iota type (Homo sapiens) (UniProt P41743).
T2 sequence (whole entry): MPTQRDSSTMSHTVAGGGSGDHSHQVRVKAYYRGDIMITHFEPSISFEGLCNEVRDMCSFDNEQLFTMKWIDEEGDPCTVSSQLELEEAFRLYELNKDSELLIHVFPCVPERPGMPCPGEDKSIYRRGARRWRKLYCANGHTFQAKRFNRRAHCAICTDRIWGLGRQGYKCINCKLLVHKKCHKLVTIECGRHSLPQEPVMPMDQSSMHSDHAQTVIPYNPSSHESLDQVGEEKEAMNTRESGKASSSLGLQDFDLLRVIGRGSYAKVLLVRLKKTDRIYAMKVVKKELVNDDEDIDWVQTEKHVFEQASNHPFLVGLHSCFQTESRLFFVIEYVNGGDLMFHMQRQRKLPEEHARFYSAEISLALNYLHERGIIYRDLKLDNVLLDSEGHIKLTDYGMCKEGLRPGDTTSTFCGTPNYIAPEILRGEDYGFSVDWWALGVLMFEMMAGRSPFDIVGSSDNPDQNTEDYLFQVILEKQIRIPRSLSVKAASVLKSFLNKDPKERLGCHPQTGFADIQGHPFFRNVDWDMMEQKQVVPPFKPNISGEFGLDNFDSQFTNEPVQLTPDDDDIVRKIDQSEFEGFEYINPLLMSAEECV
The following applies: at 0.1 µM.

Experiment [13] deals with T2, Protein kinase C iota type (Homo sapiens). To be noted: at 1 µM.
Experiment [14] concerns the target Protein kinase C theta type (Homo sapiens) (UniProt Q04759). The following applies: at 0.1 µM.
The target is the same in experiment [15]. The following applies: at 1 µM.
In experiment [16] the target is Protein kinase C beta type (Homo sapiens) (UniProt P05771). The following applies: at 0.1 µM. This is another data set of the same source.
For experiment [17] the target is unchanged. The following applies: at 1 µM. The source holds these as a separate data set.
The target in experiment [18] is T3, Serine/threonine-protein kinase D1 (Homo sapiens) (UniProt Q15139).
T3 sequence (whole entry): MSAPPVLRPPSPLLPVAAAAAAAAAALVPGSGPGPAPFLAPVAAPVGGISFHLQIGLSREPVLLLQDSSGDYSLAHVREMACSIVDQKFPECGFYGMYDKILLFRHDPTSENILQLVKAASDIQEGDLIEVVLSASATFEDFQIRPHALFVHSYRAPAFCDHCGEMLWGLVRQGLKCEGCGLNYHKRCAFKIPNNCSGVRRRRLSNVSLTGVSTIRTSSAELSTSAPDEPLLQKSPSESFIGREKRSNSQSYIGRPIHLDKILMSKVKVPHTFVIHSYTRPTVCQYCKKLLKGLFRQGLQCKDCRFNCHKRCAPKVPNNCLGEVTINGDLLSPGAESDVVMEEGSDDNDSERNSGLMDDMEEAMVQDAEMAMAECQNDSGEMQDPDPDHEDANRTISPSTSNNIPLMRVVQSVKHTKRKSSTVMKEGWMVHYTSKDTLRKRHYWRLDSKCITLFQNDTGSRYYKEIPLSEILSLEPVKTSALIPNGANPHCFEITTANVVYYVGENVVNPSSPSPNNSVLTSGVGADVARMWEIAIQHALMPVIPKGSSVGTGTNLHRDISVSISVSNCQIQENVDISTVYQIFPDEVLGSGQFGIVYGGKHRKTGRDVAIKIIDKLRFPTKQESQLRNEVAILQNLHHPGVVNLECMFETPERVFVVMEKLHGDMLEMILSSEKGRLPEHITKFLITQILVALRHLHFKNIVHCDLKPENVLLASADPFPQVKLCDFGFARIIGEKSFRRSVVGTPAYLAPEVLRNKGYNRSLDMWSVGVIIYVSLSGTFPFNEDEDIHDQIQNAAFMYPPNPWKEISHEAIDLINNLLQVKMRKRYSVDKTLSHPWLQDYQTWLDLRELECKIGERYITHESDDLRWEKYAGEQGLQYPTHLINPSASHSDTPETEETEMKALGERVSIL
The following applies: at 0.1 µM.

The target in experiment [19] is T3, Serine/threonine-protein kinase D1 (Homo sapiens). The following applies: at 1 µM.
For experiment [20], the target named is T4, Serine/threonine-protein kinase D2 (Homo sapiens) (UniProt Q9BZL6).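 Also: reported percent inhibition values are means, part of the GSK PKIS kinase panel screen.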
T4 sequence (whole entry): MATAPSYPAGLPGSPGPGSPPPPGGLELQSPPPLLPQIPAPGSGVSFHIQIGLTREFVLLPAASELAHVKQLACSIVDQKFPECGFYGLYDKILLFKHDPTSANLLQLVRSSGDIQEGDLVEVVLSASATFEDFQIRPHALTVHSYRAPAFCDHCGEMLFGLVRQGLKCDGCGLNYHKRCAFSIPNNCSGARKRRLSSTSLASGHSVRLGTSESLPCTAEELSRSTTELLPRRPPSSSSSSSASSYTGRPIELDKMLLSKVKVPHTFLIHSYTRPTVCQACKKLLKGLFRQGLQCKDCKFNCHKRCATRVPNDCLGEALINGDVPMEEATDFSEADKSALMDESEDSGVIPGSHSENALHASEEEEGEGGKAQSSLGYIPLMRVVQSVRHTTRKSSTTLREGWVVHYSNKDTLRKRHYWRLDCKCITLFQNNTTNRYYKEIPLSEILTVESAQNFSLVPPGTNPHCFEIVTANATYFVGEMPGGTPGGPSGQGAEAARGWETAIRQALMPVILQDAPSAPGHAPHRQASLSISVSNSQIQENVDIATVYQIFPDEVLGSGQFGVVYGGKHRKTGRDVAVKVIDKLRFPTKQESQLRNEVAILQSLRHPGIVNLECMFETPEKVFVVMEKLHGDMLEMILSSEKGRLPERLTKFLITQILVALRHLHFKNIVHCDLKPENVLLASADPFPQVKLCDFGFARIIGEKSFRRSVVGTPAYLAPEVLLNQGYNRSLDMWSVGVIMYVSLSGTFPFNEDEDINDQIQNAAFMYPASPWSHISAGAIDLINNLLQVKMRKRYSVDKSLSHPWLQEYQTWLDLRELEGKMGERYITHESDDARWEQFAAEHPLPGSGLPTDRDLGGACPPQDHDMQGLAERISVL
To be noted: at 0.1 µM.

The structures appear in SMILES notation.

Sequence of Protein kinase C theta type (Homo sapiens) (Q04759 whole entry, looked up): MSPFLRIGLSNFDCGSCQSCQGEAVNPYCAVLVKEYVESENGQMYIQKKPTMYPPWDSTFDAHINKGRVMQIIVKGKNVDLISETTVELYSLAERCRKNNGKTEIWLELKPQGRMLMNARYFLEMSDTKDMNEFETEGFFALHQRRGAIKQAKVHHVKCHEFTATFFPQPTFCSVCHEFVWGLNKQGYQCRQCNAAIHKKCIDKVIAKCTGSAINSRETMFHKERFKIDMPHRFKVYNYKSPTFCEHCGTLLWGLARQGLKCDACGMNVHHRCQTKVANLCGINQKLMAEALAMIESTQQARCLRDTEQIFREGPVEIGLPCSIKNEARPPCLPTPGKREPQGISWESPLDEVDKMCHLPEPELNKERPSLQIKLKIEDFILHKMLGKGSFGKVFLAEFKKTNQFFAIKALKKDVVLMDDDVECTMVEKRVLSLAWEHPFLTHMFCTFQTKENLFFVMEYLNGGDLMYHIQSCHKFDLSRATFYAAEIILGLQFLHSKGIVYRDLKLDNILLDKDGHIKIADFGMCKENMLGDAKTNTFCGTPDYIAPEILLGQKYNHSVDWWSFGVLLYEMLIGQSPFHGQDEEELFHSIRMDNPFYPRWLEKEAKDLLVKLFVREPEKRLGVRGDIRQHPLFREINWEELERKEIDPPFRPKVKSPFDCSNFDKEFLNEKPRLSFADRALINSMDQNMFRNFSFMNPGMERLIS
Sequence of Protein kinase C eta type (Homo sapiens) (P24723 whole entry): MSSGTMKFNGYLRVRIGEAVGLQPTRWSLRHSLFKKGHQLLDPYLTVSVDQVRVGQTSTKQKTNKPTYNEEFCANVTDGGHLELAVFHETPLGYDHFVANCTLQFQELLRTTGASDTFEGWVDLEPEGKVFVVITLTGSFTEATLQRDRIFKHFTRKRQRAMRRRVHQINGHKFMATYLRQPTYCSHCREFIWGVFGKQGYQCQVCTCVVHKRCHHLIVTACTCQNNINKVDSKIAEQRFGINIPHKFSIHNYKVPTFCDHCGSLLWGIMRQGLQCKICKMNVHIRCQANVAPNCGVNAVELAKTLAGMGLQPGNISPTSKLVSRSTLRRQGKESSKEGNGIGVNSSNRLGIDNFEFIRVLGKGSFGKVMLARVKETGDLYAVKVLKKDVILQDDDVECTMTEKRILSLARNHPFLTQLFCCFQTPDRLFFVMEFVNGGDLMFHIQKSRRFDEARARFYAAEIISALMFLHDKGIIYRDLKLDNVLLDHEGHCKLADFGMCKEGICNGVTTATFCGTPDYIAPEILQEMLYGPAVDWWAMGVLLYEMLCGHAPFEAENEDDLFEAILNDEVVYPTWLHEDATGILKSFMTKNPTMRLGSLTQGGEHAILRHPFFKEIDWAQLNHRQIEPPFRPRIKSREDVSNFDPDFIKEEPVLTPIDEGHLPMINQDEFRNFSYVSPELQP
Sequence of Protein kinase C beta type (Homo sapiens) (P05771 2-671 limits assumed): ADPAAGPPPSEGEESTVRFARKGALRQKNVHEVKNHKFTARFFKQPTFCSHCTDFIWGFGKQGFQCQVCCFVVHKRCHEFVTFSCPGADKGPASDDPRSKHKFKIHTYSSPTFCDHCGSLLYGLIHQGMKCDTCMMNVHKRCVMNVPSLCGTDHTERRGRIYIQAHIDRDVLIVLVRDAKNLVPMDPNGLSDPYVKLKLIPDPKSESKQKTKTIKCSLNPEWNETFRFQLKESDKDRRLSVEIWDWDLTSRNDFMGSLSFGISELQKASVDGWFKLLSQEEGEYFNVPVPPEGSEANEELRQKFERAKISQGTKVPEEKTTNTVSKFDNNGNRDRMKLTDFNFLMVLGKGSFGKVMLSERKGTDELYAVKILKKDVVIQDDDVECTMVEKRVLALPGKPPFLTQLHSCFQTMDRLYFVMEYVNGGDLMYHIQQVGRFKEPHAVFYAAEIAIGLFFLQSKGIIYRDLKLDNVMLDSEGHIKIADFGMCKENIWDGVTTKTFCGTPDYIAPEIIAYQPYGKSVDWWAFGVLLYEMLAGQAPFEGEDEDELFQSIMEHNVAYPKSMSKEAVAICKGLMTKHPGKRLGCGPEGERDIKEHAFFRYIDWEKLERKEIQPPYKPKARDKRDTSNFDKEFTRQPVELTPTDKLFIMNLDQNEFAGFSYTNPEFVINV

For `Cc1ccc(C(=O)NC2CCCCC2)cc1-c1ccc(C(=O)NCC2CC2)cc1`, the inhibition in experiment [1] amounted to 3.8%; in [2], 3.21%; in experiment [3], 1.86%; in experiment [4] it was 0.96%; in experiment [5], 2.17%; in experiment [6], 1.17%. Moreover, the inhibition in [7] is 1.93%; in [8], 3.2%; in experiment [9], -0.62%; in [10], 3.68%; in [11], 3.86%; in experiment [12] it was 0.11%. For the same compound, the inhibition in [13] is 2.97%; in experiment [14] it was 1.39%; in experiment [15], 0.58%; in experiment [16], 1.11%; in experiment [17] it was 3.12%; in experiment [18] it was 1.97%. In addition, the inhibition in experiment [19] stood at 2.69%; in experiment [20], 1.98%.
`CS(=O)(=O)CCNCc1ccc(-c2ccc3ncnc(Nc4ccc(OCc5ccccc5)c(Cl)c4)c3c2)o1`: the inhibition was -0.51% in experiment [1]; -0.81% in experiment [2]; 1.12% in experiment [3]; 0.09% in experiment [4]; -0.42% in [5]; -1.09% in [6]. The inhibition in [7] was -2.64%; in experiment [8] it was 1.32%; in [9], -1.74%; in [10] it was 1.29%; in experiment [11], 0.93%; in experiment [12], 0.76%. Besides, the inhibition in experiment [13] was 1.11%; in experiment [14], 0.62%; in experiment [15] it was 0.16%; in experiment [16], -0.28%; in experiment [17], 0.08%; in experiment [18], -0.53%. Further, the values for the inhibition in experiment [19] and in experiment [20] were 0.36% and -0.95%, respectively.
On to `N#Cc1c(NC(=O)c2cccc3ccccc23)sc2c1CCCC2`, for which the inhibition in experiment [1] came out at 1.52%; in experiment [2], 1.59%; in [3] it was 1.98%; in [4], 0.26%; in experiment [5] it was 1.22%; in experiment [6], 1.24%. For the same compound, the inhibition in experiment [7] is -1.28%; in [8], 3.52%; in [9], 3.65%; in [10], 2.48%; in experiment [11], 0.67%; in experiment [12], 1.98%. In addition, the inhibition in [13] is 2.38%; in experiment [14] it was 1.69%; in [15], 0.74%; in [16] it was 2.18%; in [17], 2.04%; in [18], 4.23%. Besides, the inhibition in experiment [19] is 4.24%; in [20], 2.17%.
For the compound `Nc1ncnc2occ(-c3ccc(NC(=O)Nc4cccc(C(F)(F)F)c4)cc3)c12`, the inhibition in experiment [1] was -1.02%; in experiment [2], 2.38%; in [3] it was 4.85%; in experiment [4], 0.88%; in experiment [5] it was 1.68%; in [6] it was 0.7%. The inhibition was 12.6% in experiment [7]; 0.55% in [8]; 6.96% in experiment [9]; -0.58% in experiment [10]; 2.18% in experiment [11]; 3.47% in [12]. Besides, the inhibition turned out to be 3.34% in experiment [13]; 2.55% in [14]; 2.66% in [15]; 1.71% in [16]; 2.2% in experiment [17]; 5.29% in [18]. Besides, the inhibition in experiment [19] is 7.85%; in experiment [20], 5.02%.
As for `O=C1Nc2ccc(C(=O)c3ccco3)cc2C1=Cc1cc(Cl)c(O)c(Cl)c1`, the inhibition in experiment [1] was 3.22%; in [2] it was 1.97%; in experiment [3], 4.78%; in experiment [4], 1.38%; in experiment [5], 3.32%; in experiment [6], -0.57%. In addition, the inhibition in experiment [7] stood at 1.37%; in experiment [8], 4.29%; in experiment [9] it was 7.64%; in [10], 1.31%; in experiment [11] it was 6.26%; in [12], 4.4%. Moreover, the inhibition in experiment [13] is -0.01%; in experiment [14], 2.45%; in experiment [15], 7.59%; in experiment [16], 1.83%; in [17], 3.01%; in experiment [18], 2.76%. The inhibition in [19] came to 6.32%; in experiment [20], 2.72%.
Turning to `Cn1cc(C=C2C(=O)Nc3cccnc32)c2ccccc21`, the inhibition in experiment [1] was 0.63%; in [2] it was 0.99%; in experiment [3] it was 1.46%; in [4] it was 1%; in [5], 1.29%; in experiment [6], -0.06%. In addition, the inhibition in experiment [7] is -1.44%; in experiment [8] it was 2.86%; in experiment [9] it was -0.57%; in experiment [10] it was -1.77%; in experiment [11], -0.93%; in experiment [12], 0.27%. The inhibition is 1.58% in experiment [13]; -0.39% in experiment [14]; 0.22% in [15]; 0.8% in [16]; 0.8% in [17]; 2.63% in [18]. Besides, the inhibition came out at 10.6% in experiment [19] and 3.33% in experiment [20].

As a reminder, the inhibition is the change of the read-out against control, counted positive when it falls.
